Hit rate of the full screen: of about 5,500 compounds, about 2,000 (36%) were called active. Inconclusive results (about 18%) are left out. Rule as the data show it: active = normalized growth mostly below about 0.91 (no sharp cut-off); inconclusive = no clear call, values can overlap the other calls; inactive = mostly above about 0.92. This is one part of the list.
Assay: chemical genetic growth profiling, strain panel (AID 1159580);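 also: tested at 20 µM; growth read once vehicle control cultures reached saturation at 30 °C; 1 = growth at the plate median or of vehicle wells; lower values mean less growth of the strain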
Details: growth OD
[1] = S. cerevisiae deletion strains, locus YBR229C, strain ROT2, active compounds read low
[2] = S. cerevisiae deletion strains, locus YDL101C, strain DUN1, active compounds read low
[3] = S. cerevisiae deletion strains, locus YEL061C, strain CIN8, active compounds read low
[4] = S. cerevisiae deletion strains, locus YGR078C, strain PAC10, active compounds read low
[5] = S. cerevisiae deletion strains, locus YHR030C, strain SLT2, active compounds read low
[6] = S. cerevisiae deletion strains, locus YJR043C, strain POL32, active compounds read low
[7] = S. cerevisiae deletion strains, locus YLR039C, strain RIC1, active compounds read low
[8] = S. cerevisiae deletion strains, locus YLR262C, strain YPT6, active compounds read low
[9] = S. cerevisiae deletion strains, locus YNL153C, strain GIM3, active compounds read low
[10] = S. cerevisiae deletion strains, locus YPL241C, strain CIN2, active compounds read low
[11] = S. cerevisiae strains, strain wild type, active compounds read low

Measured: normalized growth

COC(=O)C[C@H]1C(C)(C)[C@H](O)[C@@H]2CC3=C4CC(O)O[C@@H](c5ccoc5)[C@]4(C)CCC3[C@@]1(C)C2=O (stereo partly drawn)
inactive: S. cerevisiae deletion strains, locus YBR021W, strain FUR4, active compounds read low 1.01 | [1] 0.948 | S. cerevisiae deletion strains, locus YCL029C, strain bik1, active compounds read low 0.969 | S. cerevisiae deletion strains, locus YDL035C, strain GPR1, active compounds read low 0.974 | S. cerevisiae deletion strains, locus YDL074C, strain BRE1, active compounds read low 0.966 | [2] 0.99 | S. cerevisiae deletion strains, locus YDL185W, strain tfp1, active compounds read low 0.971 | S. cerevisiae deletion strains, locus YDL192W, strain arf1, active compounds read low 0.978 | S. cerevisiae deletion strains, locus YDR101C, strain arx1, active compounds read low 0.983 | S. cerevisiae deletion strains, locus YDR162C, strain NBP2, active compounds read low 0.984 | S. cerevisiae deletion strains, locus YDR318W, strain mcm21, active compounds read low 0.992 | S. cerevisiae deletion strains, locus YDR388W, active compounds read low 0.979 | S. cerevisiae deletion strains, locus YDR502C, strain sam2, active compounds read low 1.02 | [3] 0.974 | S. cerevisiae deletion strains, locus YER110C, active compounds read low 0.985 | S. cerevisiae deletion strains, locus YER155C, strain BEM2, active compounds read low 1 | S. cerevisiae deletion strains, locus YER167W, strain BCK2, active compounds read low 0.969 | S. cerevisiae deletion strains, locus YGL078C, strain dbp3, active compounds read low 1.03 | S. cerevisiae deletion strains, locus YGL086W, strain mad1, active compounds read low 1 | S. cerevisiae deletion strains, locus YGL248W, strain PDE1, active compounds read low 0.991 | [4] 1.02 | S. cerevisiae deletion strains, locus YGR135W, strain pre9, active compounds read low 1.07 | S. cerevisiae deletion strains, locus YGR229C, strain SMI1, active compounds read low 1.02 | S. cerevisiae deletion strains, locus YGR252W, strain gcn5, active compounds read low 1.03 | [5] 0.996 | S. cerevisiae deletion strains, locus YHR079C, strain IRE1 (second series), active compounds read low 0.993 | S. cerevisiae deletion strains, locus YHR094C, strain hxt1, active compounds read low 0.984 | S. cerevisiae deletion strains, locus YHR129C, strain ARP1, active compounds read low 0.99 | S. cerevisiae deletion strains, locus YHR200W, strain rpn10, active compounds read low 0.999 | S. cerevisiae deletion strains, locus YIL066C, strain RNR3, active compounds read low 0.948 | S. cerevisiae deletion strains, locus YIL073C, strain SPO22, active compounds read low 0.964 | S. cerevisiae deletion strains, locus YIL125W, strain kgd1, active compounds read low 0.986 | S. cerevisiae deletion strains, locus YIR030C, strain dcg1, active compounds read low 0.99 | S. cerevisiae deletion strains, locus YJL095W, strain BCK1, active compounds read low 0.993 | S. cerevisiae deletion strains, locus YJL134W, strain LCB3, active compounds read low 0.971 | S. cerevisiae deletion strains, locus YJL168C, strain set2, active compounds read low 0.991 | S. cerevisiae deletion strains, locus YJL187C, strain SWE1 (second series), active compounds read low 1 | [6] 0.975 | S. cerevisiae deletion strains, locus YKL009W, strain mrt4, active compounds read low 0.953 | S. cerevisiae deletion strains, locus YKL068W, active compounds read low 0.985 | S. cerevisiae deletion strains, locus YKL085W, strain MDH1 (second series), active compounds read low 0.988 | S. cerevisiae deletion strains, locus YKL085W, strain MDH1, active compounds read low 0.988 | S. cerevisiae deletion strains, locus YKL190W, strain CNB1, active compounds read low 0.98 | S. cerevisiae deletion strains, locus YKR001C, strain vps1, active compounds read low 0.978 | [7] 0.964 | S. cerevisiae deletion strains, locus YLR058C, strain SHM2, active compounds read low 0.975 | S. cerevisiae deletion strains, locus YLR102C, strain apc9, active compounds read low 0.991 | [8] 0.99 | S. cerevisiae deletion strains, locus YLR268W, strain sec22, active compounds read low 0.953 | S. cerevisiae deletion strains, locus YLR330W, strain CHS5, active compounds read low 0.986 | S. cerevisiae deletion strains, locus YLR371W, strain rom2, active compounds read low 0.986 | S. cerevisiae deletion strains, locus YLR418C, strain cdc73, active compounds read low 0.975 | S. cerevisiae deletion strains, locus YML016C, strain PPZ1, active compounds read low 0.977 | S. cerevisiae deletion strains, locus YML032C, strain rad52, active compounds read low 0.976 | S. cerevisiae deletion strains, locus YML124C, strain tub3, active compounds read low 0.992 | S. cerevisiae deletion strains, locus YMR078C, strain ctf18, active compounds read low 0.989 | S. cerevisiae deletion strains, locus YMR223W, strain ubp8, active compounds read low 1 | S. cerevisiae deletion strains, locus YMR307W, strain GAS1, active compounds read low 0.951 | S. cerevisiae deletion strains, locus YNL067W, strain RPL9B, active compounds read low 1.03 | [9] 1.01 | S. cerevisiae deletion strains, locus YNL233W, strain BNI4, active compounds read low 1.03 | S. cerevisiae deletion strains, locus YNL250W, strain rad50, active compounds read low 0.998 | S. cerevisiae deletion strains, locus YNL271C, strain bni1, active compounds read low 0.989 | S. cerevisiae deletion strains, locus YNL298W, strain CLA4, active compounds read low 0.984 | S. cerevisiae deletion strains, locus YNL307C, strain MCK1, active compounds read low 0.994 | S. cerevisiae deletion strains, locus YNR052C, strain pop2, active compounds read low 1.04 | S. cerevisiae deletion strains, locus YOL012C, strain htz1 0.912 | S. cerevisiae deletion strains, locus YOL147C, strain pex11, active compounds read low 0.989 | S. cerevisiae deletion strains, locus YOR061W, strain CKA2, active compounds read low 0.944 | S. cerevisiae deletion strains, locus YOR069W, strain VPS5, active compounds read low 0.986 | S. cerevisiae deletion strains, locus YOR136W, strain idh2, active compounds read low 0.994 | S. cerevisiae deletion strains, locus YOR144C, strain elg1, active compounds read low 0.991 | S. cerevisiae deletion strains, locus YOR184W, strain ser1, active compounds read low 0.954 | S. cerevisiae deletion strains, locus YOR316C, strain cot1, active compounds read low 0.992 | [10] 0.988 | S. cerevisiae deletion strains, locus YPR119W, strain clb2, active compounds read low 1.01 | S. cerevisiae deletion strains, locus YPR141C, strain kar3, active compounds read low 0.989 | S. cerevisiae deletion strains, locus YPR163C, strain tif3, active compounds read low 0.987 | S. cerevisiae deletion strains, locus YPR167C, strain met16, active compounds read low 0.996 | S. cerevisiae deletion strains, strain wtn01, active compounds read low 0.98 | [11] 0.979

FC(F)(F)c1cc(-c2ccc(Cl)cc2)nc2cc(C3CC3)nn12
inactive: S. cerevisiae deletion strains, locus YAL013W, strain DEP1, active compounds read low 1.03 | [1] 1.01 | [2] 1.03 | S. cerevisiae deletion strains, locus YDR150W, strain NUM1, active compounds read low 0.99 | [3] 1 | [4] 1.03 | [5] 1.16 | S. cerevisiae deletion strains, locus YHR087W, strain rtc3, active compounds read low 1.02 | S. cerevisiae deletion strains, locus YJL187C, strain SWE1, active compounds read low 1.01 | [6] 1.04 | S. cerevisiae deletion strains, locus YJR075W, strain HOC1, active compounds read low 1.01 | [7] 1.01 | S. cerevisiae deletion strains, locus YLR058C, strain SHM2 (second series), active compounds read low 1.02 | S. cerevisiae deletion strains, locus YLR085C, strain ARP6, active compounds read low 1.05 | [8] 1.06 | S. cerevisiae deletion strains, locus YML094W, strain GIM5, active compounds read low 1.02 | S. cerevisiae deletion strains, locus YMR219W, strain ESC1, active compounds read low 1.01 | S. cerevisiae deletion strains, locus YMR263W, strain SAP30, active compounds read low 1.01 | [9] 1.02 | S. cerevisiae deletion strains, locus YNL298W, strain CLA4 (second series), active compounds read low 1.05 | S. cerevisiae deletion strains, locus YNL322C, strain KRE1, active compounds read low 1.02 | S. cerevisiae deletion strains, locus YNR030W, strain Alg12, active compounds read low 1.01 | S. cerevisiae deletion strains, locus YOL006C, strain TOP1, active compounds read low 1.08 | S. cerevisiae deletion strains, locus YPL055C, strain LGE1, active compounds read low 1.03 | [10] 1.02 | S. cerevisiae deletion strains, locus YPR135W, strain CTF4, active compounds read low 1.15 | [11] 0.997
